The full ranking holds about 33,000 sequences; the median of “E-score (-0.5 to 0.5)” is about -0.036, and the highest 2% start at about 0.37. Only a selection was taken, and the highest values are over-represented in it overall.
Molecular target: T1, Yer064c (UniProt P40041)
T1 sequence: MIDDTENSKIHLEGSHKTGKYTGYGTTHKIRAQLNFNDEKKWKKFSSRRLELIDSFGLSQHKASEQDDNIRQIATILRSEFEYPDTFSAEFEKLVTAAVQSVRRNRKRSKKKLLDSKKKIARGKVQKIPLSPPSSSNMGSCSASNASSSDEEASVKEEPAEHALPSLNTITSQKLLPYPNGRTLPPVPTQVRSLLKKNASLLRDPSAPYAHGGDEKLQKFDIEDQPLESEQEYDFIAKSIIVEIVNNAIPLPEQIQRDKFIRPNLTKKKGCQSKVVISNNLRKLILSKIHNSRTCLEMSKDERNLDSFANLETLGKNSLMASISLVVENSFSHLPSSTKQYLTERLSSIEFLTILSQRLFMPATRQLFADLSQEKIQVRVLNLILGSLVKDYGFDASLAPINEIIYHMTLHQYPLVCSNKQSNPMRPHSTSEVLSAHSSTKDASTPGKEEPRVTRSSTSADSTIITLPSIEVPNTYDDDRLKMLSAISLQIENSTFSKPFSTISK
Assay: PBM E-score (8-mer binding enrichment) (E-score (-0.5 to 0.5)); higher = stronger / more preferred TF binding
Conditions: protein concentration: 200 nM; construct: GST-full length
Experimental: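 Universal 'all 10-mer' protein binding microarrays (Agilent AMADID 015681) probed with GST-tagged S. cerevisiae TFs (full-length or DBD) made by in vitro transcription/translation (PURExpress), about 100-200 nM. Bound TF was detected with fluorescent anti-GST. Each ungapped 8-mer (which stands for itself and its reverse complement) is scored by the PBM enrichment score (E-score), a modified Wilcoxon-Mann-Whitney statistic from -0.5 to +0.5, computed with the Universal PBM Analysis Suite. Scale: above 0.35 generally sequence-specific binding.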

Sequence | PBM E-score
CAGAAGGA | -0.151
ACAATCAT | 0.385
AGGGGGGA | -0.362
GGCAAGAC | -0.163
GACGACGC | -0.226
AGTCACCG | 0.476
CAACGTGC | -0.137
AGGTGACT | 0.484
ATTGATCC | 0.0238
GAGACGAA | -0.0519
AGTGGGCC | -0.307
CATTCACC | -0.166
CTAGTCTC | 0.278
GAAGACCC | -0.0698
AGAGTCGG | 0.326
ATTAATCC | 0.256
CGCGATAC | -0.206
GGGCAAGA | -0.0907
CAGAACTG | 0.139
CAGATTAA | 0.183
CGTGATCC | -0.251
CAATCAAG | 0.212
ACGATTGC | 0.0745
CGTGGAGC | -0.124
GGGCGCAC | -0.321

Sequence | PBM E-score
ACCCATAT | 0.216
GGGATTAA | 0.166
CGGGGCAG | -0.052
ATCATGAG | 0.34
TCAACAGA | 0.211
CTCGCGCA | -0.0489
CCGACTTC | -0.0761
GACGAGAC | -0.0639
GCGAACGC | -0.058
AGATGACC | 0.136
CAGGGGCC | -0.269
AGTACTCA | 0.393
CCATTGAC | 0.0546
CAGACTCA | 0.396
TGACTCAA | 0.492
AGAAGCAG | -0.1
CGGTAGTA | 0.0891
CCCGGACG | -0.193
TCTAGTCA | 0.447
CACTACAA | 0.0688
AAGCATGT | -0.0498
AGATGACT | 0.487
ACTGCGAC | 0.228
TGAAGTAA | 0.0152
GAGAGTAA | 0.0863

Sequence | PBM E-score
AAGACTTA | 0.33
ATCAATCG | 0.193
GAGACCAA | -0.0383
ATGTCTCG | 0.17
ATGAGTAA | 0.386
GCTGACAA | 0.00774
CCGCGTTC | -0.274
CTTGCCGC | -0.264
TAAGACTA | 0.423
CTCGGCCC | -0.206
GTCCGCAA | 0.00032
CGGACTAA | 0.342
AGGCGACG | -0.346
AGCGCTGG | 0.0943
ATTGACCA | -0.0765
CTCGATGC | -0.0842
ATGTAGTG | 0.0118
GCGTCAGA | -0.116
ACTTAGTC | 0.435
TCGGATCA | -0.0516
AGAGACTA | 0.347
AGGTGACA | -0.0676
ACATGACA | 0.155
ACTCACAA | 0.395
AAGTCAAC | 0.367

Sequence | PBM E-score
ACCGGAAG | -0.0509
ATTGGGTA | -0.138
CCTCACCG | -0.033
TACTCCGA | 0.0904
CTTCGCGA | 0.105
AACGGCTT | -0.309
AGTTAGTC | 0.447
CCTTCGTA | -0.15
GTAGTAAA | 0.107
GGGAGTCA | 0.477
CCTCATAC | -0.153
GCTAGTCC | 0.0288
AATCGCTC | 0.211
GGTCATCA | 0.228
CCTCACCA | -0.134
GACTACAC | 0.399
GGACGTAC | -0.0832
CTCATACA | 0.184
TAGGGCGA | 0.0759
CCTCACGA | -0.0431
AACGACTT | 0.177
GCTCATAC | -0.0113
ACACGACT | 0.408
AAGTCAAA | 0.288
TGTCATAA | 0.0821

Sequence | PBM E-score
CGGGAGAA | -0.141
GGGACTAA | 0.323
GTCAGTGA | 0.31
CCTTAGTC | 0.41
AGAATCAT | 0.44
TAAGACCA | 0.112
ATGAGTAG | 0.308
CCAGACTA | 0.208
ACGAGAGC | -0.143
AATACCAC | -0.172
ACGATTCA | 0.298
AGTCACAT | 0.469
CCGTCACA | -0.22
CGAGTCAC | 0.477
AGCGGTCA | -0.0499
AATGACGA | 0.0304
GAGTACCA | 0.252
ACCTCCCT | -0.107
AGGTCGTA | 0.0488
GAAGGATC | -0.0298
AGGTCATC | 0.18
GGCCTGAC | 0.109
AGTCGTCA | 0.389
ACCAACGA | -0.0117
ACTCATAA | 0.375

Sequence | PBM E-score
CAGTCACG | 0.413
CTCCACCC | -0.099
CGCGAGTC | 0.405
AGTGATGA | 0.261
CCGCCTAC | -0.132
GAATCAAC | 0.358
AAGGATCC | -0.15
CCATCCGA | 0.161
AAGTAGTC | 0.415
CCACTCTA | 0.0684
AGTCAACA | 0.441
GGATTAAA | 0.205
CACTCAGC | -0.0645
AGCAGAAA | -0.0226
CCAGTCAC | 0.313
AGGCCTCG | -0.184
CTAGGTAC | 0.0158
CTGAGTCC | 0.402
TTTAGAAA | 0.0151
TACTAGCA | 0.0217
ACTAAGTA | 0.235
CAATCAGA | 0.208
CCTCCCCC | -0.224
ACAACATC | -0.143
AGAATCCT | -0.0297

Sequence | PBM E-score
AGAGCTCG | -0.222
CGTAGTCA | 0.483
CACAGTCG | 0.203
AGTTTCTC | -0.105
AAGACACA | 0.0498
GACTTAAA | 0.325
CTAGAGTA | 0.138
GACTAGTC | 0.408
AAGTCAGC | 0.422
AGTCAGCA | 0.455
GAAAGTCC | -0.215
ATGTGGAG | 0.0652
CAGGACTA | 0.262
CACTCCTA | -0.0701
CATGAGTC | 0.481
CGGTTCAG | -0.212
CCATCATC | -0.01
AACTATCA | 0.104
AGTAAGTC | 0.354
GTAGGAAA | 0.00646
ATAGTCAG | 0.454
GGATTCCA | 0.0871

— the supplement of paper PMC3334620
